Measured values published in PubChem BioAssay (Tox21).
Where “and” joins values, the source holds several entries; their conditions need not be identical. Identical values can stand only once. Records with an inconclusive call do not appear. Where a call stands in place of a potency, no number is given. A structure can be active in one record and inactive in another. Calls of active or inactive are those of the source. The call rests on the fitted dose curve; in most records, active means well fitted curve in the direction sought with a large enough effect in the repeat runs; inconclusive means weak or mixed curves; inactive means no such curve, though single readings can be large; an effect the other way counts as inactive or inconclusive.

Assay: qHTS RealTime-Glo MT Cell Viability Assay in HepG2 cells - 24 hour (AID 1224867)
Conditions: RealTime-Glo luminescence; series mostly up to 76.8 µM
How it was run: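 HepG2 suspension premixed with RealTime-Glo reagents is plated at 600 cells per well and left 5 h at 37 C/5% CO2. Compounds in DMSO then go in, and bioluminescence reflecting viable cell number is recorded over 40 h.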
Further: nearly all actives have a fitted effect of over 50% in size.
Potency means the concentration at half of the fitted maximal effect.

SMILES | Potency | activity change, negative = cytotoxicity
O=C(O)c1cc(=O)[nH]c(=O)[nH]1 | inactive | –
COc1cc([C@H]2Oc3cc([C@H]4Oc5cc(O)cc(O)c5C(=O)[C@@H]4O)ccc3O[C@@H]2CO)ccc1O | inactive | –
CC1=CC(C)(C)Nc2ccccc21 | inactive | –
COCCOCCOCCO | inactive | –
O=[Se](O)O | – | -0.447% [at 15.8 µM] (inactive)
C=CCOC(=O)C(=C)C | inactive | –
C=CC(=O)OCCCC | inactive | –
C[C@]12C=CC(=O)C=C1CC[C@H]1[C@@H]3C[C@@H](O)[C@](O)(C(=O)CO)[C@@]3(C)C[C@H](O)[C@@]12F | inactive | –
CC(=O)Oc1ccc(C(c2ccc(OC(C)=O)cc2)c2ccccn2)cc1 | inactive | –
CCO[Si](CCCNC(N)=O)(OCC)OCC | inactive | –
CCCCCC=O | inactive | –
IC(I)I | 38.8 µM (active) and 38.9 µM (active) | –
CN1CCOCC1 | inactive | –
COC(=O)C(C)Oc1ccc(Oc2ncc(C(F)(F)F)cc2Cl)cc1 (stereo not drawn) | inactive | –
OCCNCCO | inactive | –
NCCOCCO | inactive | –
Cc1ccc(C(C)(C)C)c(O)c1 | inactive | –
c1ccc2c(c1)ccc1ncccc12 | inactive | –
CCC(=O)O[C@H]1[C@H](O[C@@H]2[C@@H](C)[C@H](O[C@H]3C[C@@](C)(OC)[C@@H](O)[C@H](C)O3)[C@@H](C)C(=O)O[C@H](CC)[C@@](C)(O)[C@H](O)[C@@H](C)C(=O)[C@H](C)C[C@@]2(C)O)O[C@H](C)C[C@@H]1N(C)C | inactive | –
c1ccc2c(c1)[nH]c1ccccc12 | inactive | –
C=C1C[C@H]2[C@@H]3C=C(C)C4=CC(=O)CC[C@]4(C)[C@H]3CC[C@]2(C)[C@@]1(OC(C)=O)C(C)=O | inactive | –
Cc1ccc([N+](=O)[O-])c(C)c1 | inactive | –
O=S1(=O)CCCO1 | inactive | –
CN(C)C | inactive | –
ClC/C=C/CCl | inactive | –
CCCCCC1C(=O)CCC1CC(=O)OC (stereo not drawn) | inactive | –
Cc1ccc(S(=O)(=O)NCl)cc1 | inactive | –
CCCCCCCCCCCCCO | inactive | –

Assay: qHTS RealTime-Glo MT Cell Viability Assay in HEK293 cells - 32 hour (AID 1224868)
Conditions: RealTime-Glo luminescence; series mostly up to 76.8 µM
How it was run: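 Reads taken at 0, 8, 16, 24, 32 and 40 h from the same wells. HEK293 cells (600/well) carried RealTime-Glo reagents from seeding, with compound added after a 5 h settle at 37 C.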

SMILES | Potency
O=C(O)c1cc(=O)[nH]c(=O)[nH]1 | inactive
COc1cc([C@H]2Oc3cc([C@H]4Oc5cc(O)cc(O)c5C(=O)[C@@H]4O)ccc3O[C@@H]2CO)ccc1O | inactive
CC1=CC(C)(C)Nc2ccccc21 | inactive
COCCOCCOCCO | inactive
O=C1CCc2ccccc2O1 | inactive
O=[Se](O)O | 19.5 µM (active)
FC(F)(F)C(Cl)Br (stereo not drawn) | inactive
C=CCOC(=O)C(=C)C | inactive
C=CC(=O)OCCCC | inactive
C[C@]12C=CC(=O)C=C1CC[C@H]1[C@@H]3C[C@@H](O)[C@](O)(C(=O)CO)[C@@]3(C)C[C@H](O)[C@@]12F | inactive
O=C(O)c1ccc(O)cc1 | inactive
CC(=O)Oc1ccc(C(c2ccc(OC(C)=O)cc2)c2ccccn2)cc1 | inactive
CCO[Si](CCCNC(N)=O)(OCC)OCC | inactive
CCCCCC=O | inactive
IC(I)I | inactive
CN1CCOCC1 | inactive
COC(=O)C(C)Oc1ccc(Oc2ncc(C(F)(F)F)cc2Cl)cc1 (stereo not drawn) | inactive
OCCNCCO | inactive
NCCOCCO | inactive

SMILES | Potency
Cc1ccc(C(C)(C)C)c(O)c1 | inactive
CC(C)=CCO | inactive
CC(=O)Oc1c(C)c(C)c2c(c1C)CC[C@@](C)(CCC[C@H](C)CCC[C@H](C)CCCC(C)C)O2 | inactive
Oc1c(Cl)ccc(Cl)c1Cl | inactive
O=C(O)CCCCCCCCCCCC(=O)O | inactive
c1ccc2c(c1)ccc1ncccc12 | inactive
CCC(=O)O[C@H]1[C@H](O[C@@H]2[C@@H](C)[C@H](O[C@H]3C[C@@](C)(OC)[C@@H](O)[C@H](C)O3)[C@@H](C)C(=O)O[C@H](CC)[C@@](C)(O)[C@H](O)[C@@H](C)C(=O)[C@H](C)C[C@@]2(C)O)O[C@H](C)C[C@@H]1N(C)C | inactive
c1ccc2c(c1)[nH]c1ccccc12 | inactive
OC[C@@H](O)[C@@H](O[C@@H]1O[C@H](CO)[C@H](O)[C@H](O)[C@H]1O)[C@H](O)[C@@H](O)CO | inactive
Cc1ccc([N+](=O)[O-])c(C)c1 | 38.9 µM (active) and inactive
O=C1OC2(c3ccccc31)c1cc(I)c(O)c(I)c1Oc1c2cc(I)c(O)c1I | 49.1 µM (active) and inactive
CC(=O)[C@H]1CC[C@H]2[C@@H]3CC=C4C[C@@H](O)CC[C@]4(C)[C@H]3CC[C@]12C | inactive
O=S1(=O)CCCO1 | inactive
CN(C)C | inactive
ClC/C=C/CCl | inactive
[O-]/[N+](=N\O)c1ccccc1 | inactive
CCCCCC1C(=O)CCC1CC(=O)OC (stereo not drawn) | inactive
Cc1ccc(S(=O)(=O)NCl)cc1 | inactive
CCCCCCCCCCCCCO | inactive

Assay: A CellTox Green Cytotoxicity Assay to monitor cytotoxicity in HEK293 cells - 0 hour (AID 1224869)
Conditions: CellTox Green fluorescence; series mostly up to 76.8 µM
How it was run: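 Cells (HEK293, 600/well) and dye reagent are dispensed together. After 5 h at 37 C, 23 nL compound is pinned in. Plates stay at 37 C for 40 h with fluorescence read at 0h, 8h, 16h, 24h, 32h and 40h.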

SMILES | Potency
COc1cc([C@H]2Oc3cc([C@H]4Oc5cc(O)cc(O)c5C(=O)[C@@H]4O)ccc3O[C@@H]2CO)ccc1O | inactive and 15.1 µM (active)
CC1=CC(C)(C)Nc2ccccc21 | inactive
COCCOCCOCCO | inactive
O=C1CCc2ccccc2O1 | inactive
O=[Se](O)O | inactive
FC(F)(F)C(Cl)Br (stereo not drawn) | inactive
C=CCOC(=O)C(=C)C | inactive
C=CC(=O)OCCCC | inactive
O=C(O)c1ccc(O)cc1 | inactive
CC(=O)Oc1ccc(C(c2ccc(OC(C)=O)cc2)c2ccccn2)cc1 | inactive
CCCCCC=O | inactive
CN1CCOCC1 | inactive
OCCNCCO | inactive
NCCOCCO | inactive
Cc1ccc(C(C)(C)C)c(O)c1 | inactive
CC(C)=CCO | inactive
CC(=O)Oc1c(C)c(C)c2c(c1C)CC[C@@](C)(CCC[C@H](C)CCC[C@H](C)CCCC(C)C)O2 | inactive
O=C(O)CCCCCCCCCCCC(=O)O | inactive
CCC(=O)O[C@H]1[C@H](O[C@@H]2[C@@H](C)[C@H](O[C@H]3C[C@@](C)(OC)[C@@H](O)[C@H](C)O3)[C@@H](C)C(=O)O[C@H](CC)[C@@](C)(O)[C@H](O)[C@@H](C)C(=O)[C@H](C)C[C@@]2(C)O)O[C@H](C)C[C@@H]1N(C)C | inactive
c1ccc2c(c1)[nH]c1ccccc12 | inactive
OC[C@@H](O)[C@@H](O[C@@H]1O[C@H](CO)[C@H](O)[C@H](O)[C@H]1O)[C@H](O)[C@@H](O)CO | inactive
C=C1C[C@H]2[C@@H]3C=C(C)C4=CC(=O)CC[C@]4(C)[C@H]3CC[C@]2(C)[C@@]1(OC(C)=O)C(C)=O | inactive
O=S1(=O)CCCO1 | inactive
CN(C)C | inactive
ClC/C=C/CCl | inactive
[O-]/[N+](=N\O)c1ccccc1 | inactive
Cc1ccc(S(=O)(=O)NCl)cc1 | inactive
